Reference: PubChem BioAssay AID1159580 (chemical genetic matrix, 2015)
Among all 5,500 compounds or so, about 2,000 (36%) were called active. About 18% were inconclusive and are not listed. No stated cut-off is given here; in the data, active means normalized growth mostly below about 0.91 (no sharp cut-off); inconclusive means no clear call, values can overlap the other calls; inactive means mostly above about 0.92. The list shows a part of the results.

Assay: chemical genetic growth profiling, strain panel (AID 1159580);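 further: tested at 20 µM; growth read once vehicle control cultures reached saturation at 30 °C; 1 = growth at the plate median or of vehicle wells; lower values mean less growth of the strain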
Details: growth OD

Measured: normalized growth

CC12CCC3C(CC=C4CC(O)CCC43C)C1CCC2=O (stereo not drawn)
active: S. cerevisiae deletion strains, locus YAL021C, strain ccr4, active compounds read low 0.838 | S. cerevisiae deletion strains, locus YAL026C, strain drs2, active compounds read low 0.582 | S. cerevisiae deletion strains, locus YAL030W, strain snc1, active compounds read low 0.927 | S. cerevisiae deletion strains, locus YBR009C, strain hhf1, active compounds read low 0.834 | S. cerevisiae deletion strains, locus YBR021W, strain FUR4, active compounds read low 0.752 | S. cerevisiae deletion strains, locus YBR279W, strain paf1, active compounds read low 0.876 | S. cerevisiae deletion strains, locus YCL011C, strain gbp2, active compounds read low 0.886 | S. cerevisiae deletion strains, locus YCL016C, strain dcc1, active compounds read low 0.9 | S. cerevisiae deletion strains, locus YCL029C, strain bik1, active compounds read low 0.904 | S. cerevisiae deletion strains, locus YDL035C, strain GPR1, active compounds read low 0.787 | S. cerevisiae deletion strains, locus YDL074C, strain BRE1, active compounds read low 0.778 | S. cerevisiae deletion strains, locus YDL134C, strain PPH21, active compounds read low 0.85 | S. cerevisiae deletion strains, locus YDR137W, strain rgp1, active compounds read low 0.473 | S. cerevisiae deletion strains, locus YDR162C, strain NBP2, active compounds read low 0.828 | S. cerevisiae deletion strains, locus YDR195W, strain ref2 1.54 [resistant] | S. cerevisiae deletion strains, locus YDR318W, strain mcm21, active compounds read low 0.886 | S. cerevisiae deletion strains, locus YDR392W, strain spt3, active compounds read low 0.234 | S. cerevisiae deletion strains, locus YDR502C, strain sam2, active compounds read low 0.879 | S. cerevisiae deletion strains, locus YEL003W, strain gim4, active compounds read low 0.88 | S. cerevisiae deletion strains, locus YER015W, strain faa2, active compounds read low 0.869 | S. cerevisiae deletion strains, locus YER155C, strain BEM2 (second series), active compounds read low 0.84 | S. cerevisiae deletion strains, locus YFR010W, strain ubp6, active compounds read low 0.891 | S. cerevisiae deletion strains, locus YGL086W, strain mad1, active compounds read low 0.888 | S. cerevisiae deletion strains, locus YGL173C, strain kem1, active compounds read low 0.879 | S. cerevisiae deletion strains, locus YGL248W, strain PDE1, active compounds read low 0.857 | S. cerevisiae deletion strains, locus YGL253W, strain hxk2, active compounds read low 0.791 | S. cerevisiae deletion strains, locus YGR135W, strain pre9, active compounds read low 0.871 | S. cerevisiae deletion strains, locus YGR252W, strain gcn5, active compounds read low 0.62 | S. cerevisiae deletion strains, locus YHR027C, strain rpn1, active compounds read low 0.895 | S. cerevisiae deletion strains, locus YHR129C, strain ARP1, active compounds read low 0.905 | S. cerevisiae deletion strains, locus YHR142W, strain chs7, active compounds read low 0.768 | S. cerevisiae deletion strains, locus YIL066C, strain RNR3, active compounds read low 0.823 | S. cerevisiae deletion strains, locus YJL095W, strain BCK1 (second series), active compounds read low 0.825 | S. cerevisiae deletion strains, locus YJL095W, strain BCK1, active compounds read low 0.655 | S. cerevisiae deletion strains, locus YJL129C, strain trk1, active compounds read low 0.801 | S. cerevisiae deletion strains, locus YJL164C, strain tpk1, active compounds read low 0.845 | S. cerevisiae deletion strains, locus YJL166W, strain qcr8, active compounds read low 0.813 | S. cerevisiae deletion strains, locus YKL009W, strain mrt4, active compounds read low 0.868 | S. cerevisiae deletion strains, locus YKL160W, strain elf1, active compounds read low 0.858 | S. cerevisiae deletion strains, locus YLL001W, strain dnm1, active compounds read low 0.902 | S. cerevisiae deletion strains, locus YLL026W, active compounds read low 0.88 | S. cerevisiae deletion strains, locus YLR027C, strain aat2, active compounds read low 0.849 | S. cerevisiae deletion strains, locus YLR039C, strain RIC1, active compounds read low 0.516 | S. cerevisiae deletion strains, locus YLR221C, strain rsa3, active compounds read low 0.779 | S. cerevisiae deletion strains, locus YLR262C, strain YPT6 (second series), active compounds read low 0.441 | S. cerevisiae deletion strains, locus YLR268W, strain sec22, active compounds read low 0.882 | S. cerevisiae deletion strains, locus YLR320W, strain mms22, active compounds read low 0.429 | S. cerevisiae deletion strains, locus YLR342W, strain FKS1 (second series), active compounds read low 0.781 | S. cerevisiae deletion strains, locus YLR418C, strain cdc73, active compounds read low 0.766 | S. cerevisiae deletion strains, locus YML032C, strain rad52, active compounds read low 0.855 | S. cerevisiae deletion strains, locus YMR058W, strain fet3, active compounds read low 0.885 | S. cerevisiae deletion strains, locus YMR205C, strain PFK2, active compounds read low 0.811 | S. cerevisiae deletion strains, locus YNL071W, strain lat1, active compounds read low 0.513 | S. cerevisiae deletion strains, locus YNL209W, strain ssb2, active compounds read low 0.927 | S. cerevisiae deletion strains, locus YNL248C, strain rpa49, active compounds read low 0.777 | S. cerevisiae deletion strains, locus YNL307C, strain MCK1, active compounds read low 0.707 | S. cerevisiae deletion strains, locus YNL322C, strain KRE1, active compounds read low 0.924 | S. cerevisiae deletion strains, locus YNR052C, strain pop2, active compounds read low 0.861 | S. cerevisiae deletion strains, locus YOL147C, strain pex11, active compounds read low 0.91 | S. cerevisiae deletion strains, locus YOR001W, strain rrp6, active compounds read low 0.8 | S. cerevisiae deletion strains, locus YOR070C, strain gyp1, active compounds read low 0.81 | S. cerevisiae deletion strains, locus YOR083W, strain WHI5, active compounds read low 0.86 | S. cerevisiae deletion strains, locus YOR184W, strain ser1, active compounds read low 0.694 | S. cerevisiae deletion strains, locus YOR270C, strain vph1, active compounds read low 0.578 | S. cerevisiae deletion strains, locus YOR290C, strain snf2, active compounds read low 0.848 | S. cerevisiae deletion strains, locus YPL051W, strain arl3, active compounds read low 0.861 | S. cerevisiae deletion strains, locus YPL078C, strain atp4, active compounds read low 0.864 | S. cerevisiae deletion strains, locus YPL106C, strain sse1, active compounds read low 1.27 [resistant] | S. cerevisiae deletion strains, locus YPR163C, strain tif3, active compounds read low 0.893 | S. cerevisiae deletion strains, strain wtn01, active compounds read low 0.854 | S. cerevisiae strains, strain wild type, active compounds read low 0.877
inactive: S. cerevisiae deletion strains, locus YAL013W, strain DEP1, active compounds read low 0.948 | S. cerevisiae deletion strains, locus YBL061C, strain skt5, active compounds read low 0.936 | S. cerevisiae deletion strains, locus YBR023C, strain chs3, active compounds read low 0.933 | S. cerevisiae deletion strains, locus YBR171W, strain sec66, active compounds read low 0.978 | S. cerevisiae deletion strains, locus YBR229C, strain ROT2, active compounds read low 1.02 | S. cerevisiae deletion strains, locus YBR231C, strain swc5, active compounds read low 0.926 | S. cerevisiae deletion strains, locus YCL069W, strain vba3, active compounds read low 0.94 | S. cerevisiae deletion strains, locus YCR088W, strain abp1, active compounds read low 1.02 | S. cerevisiae deletion strains, locus YDL005C, strain med2, active compounds read low 0.995 | S. cerevisiae deletion strains, locus YDL040C, strain nat1, active compounds read low 1.02 | S. cerevisiae deletion strains, locus YDL101C, strain DUN1, active compounds read low 0.994 | S. cerevisiae deletion strains, locus YDL185W, strain tfp1, active compounds read low 1.04 | S. cerevisiae deletion strains, locus YDL192W, strain arf1, active compounds read low 0.934 | S. cerevisiae deletion strains, locus YDR001C, strain nth1, active compounds read low 1.03 | S. cerevisiae deletion strains, locus YDR069C, strain doa4, active compounds read low 0.945 | S. cerevisiae deletion strains, locus YDR101C, strain arx1, active compounds read low 0.955 | S. cerevisiae deletion strains, locus YDR159W, strain sac3, active compounds read low 0.916 | S. cerevisiae deletion strains, locus YDR297W, strain sur2, active compounds read low 0.95 | S. cerevisiae deletion strains, locus YDR334W, strain swr1, active compounds read low 1.04 | S. cerevisiae deletion strains, locus YDR335W, strain msn5, active compounds read low 0.961 | S. cerevisiae deletion strains, locus YDR388W, active compounds read low 1.02 | S. cerevisiae deletion strains, locus YEL037C, strain rad23, active compounds read low 1 | S. cerevisiae deletion strains, locus YEL061C, strain CIN8 (second series), active compounds read low 1.01 | S. cerevisiae deletion strains, locus YER016W, strain bim1, active compounds read low 1.01 | S. cerevisiae deletion strains, locus YER110C, active compounds read low 1.06 | S. cerevisiae deletion strains, locus YER111C, strain swi4, active compounds read low 1.01 | S. cerevisiae deletion strains, locus YER155C, strain BEM2, active compounds read low 1.02 | S. cerevisiae deletion strains, locus YER167W, strain BCK2, active compounds read low 0.929 | S. cerevisiae deletion strains, locus YGL078C, strain dbp3, active compounds read low 0.979 | S. cerevisiae deletion strains, locus YGL167C, strain pmr1, active compounds read low 1 | S. cerevisiae deletion strains, locus YGL227W, strain vid30, active compounds read low 1.01 | S. cerevisiae deletion strains, locus YGL240W, strain doc1, active compounds read low 0.911 | S. cerevisiae deletion strains, locus YGR078C, strain PAC10, active compounds read low 0.887 | S. cerevisiae deletion strains, locus YHR013C, strain ard1, active compounds read low 0.868 | S. cerevisiae deletion strains, locus YHR030C, strain SLT2, active compounds read low 1.03 | S. cerevisiae deletion strains, locus YHR079C, strain IRE1 (second series), active compounds read low 1.02 | S. cerevisiae deletion strains, locus YHR094C, strain hxt1, active compounds read low 1.05 | S. cerevisiae deletion strains, locus YHR200W, strain rpn10, active compounds read low 0.93 | S. cerevisiae deletion strains, locus YIL073C, strain SPO22, active compounds read low 0.783 | S. cerevisiae deletion strains, locus YIL125W, strain kgd1, active compounds read low 0.989 | S. cerevisiae deletion strains, locus YIR030C, strain dcg1, active compounds read low 1 | S. cerevisiae deletion strains, locus YJL092W, strain hpr5, active compounds read low 0.948 | S. cerevisiae deletion strains, locus YJL115W, strain asf1, active compounds read low 0.997 | S. cerevisiae deletion strains, locus YJL134W, strain LCB3, active compounds read low 1.03 | S. cerevisiae deletion strains, locus YJL154C, strain vps35, active compounds read low 1.02 | S. cerevisiae deletion strains, locus YJL168C, strain set2, active compounds read low 1.04 | S. cerevisiae deletion strains, locus YJL187C, strain SWE1 (second series), active compounds read low 0.879 | S. cerevisiae deletion strains, locus YKL068W, active compounds read low 1.02 | S. cerevisiae deletion strains, locus YKL085W, strain MDH1 (second series), active compounds read low 0.983 | S. cerevisiae deletion strains, locus YKL085W, strain MDH1, active compounds read low 0.983 | S. cerevisiae deletion strains, locus YKL190W, strain CNB1, active compounds read low 0.929 | S. cerevisiae deletion strains, locus YKR001C, strain vps1, active compounds read low 1.01 | S. cerevisiae deletion strains, locus YKR026C, strain gcn3, active compounds read low 1.03 | S. cerevisiae deletion strains, locus YKR091W, strain srl3, active compounds read low 1.02 | S. cerevisiae deletion strains, locus YLL041C, strain sdh2, active compounds read low 0.999 | S. cerevisiae deletion strains, locus YLR058C, strain SHM2, active compounds read low 0.908 | S. cerevisiae deletion strains, locus YLR102C, strain apc9, active compounds read low 1.02 | S. cerevisiae deletion strains, locus YLR258W, strain gsy2, active compounds read low 0.939 | S. cerevisiae deletion strains, locus YLR330W, strain CHS5, active compounds read low 0.929 | S. cerevisiae deletion strains, locus YLR342W, strain FKS1, active compounds read low 0.932 | S. cerevisiae deletion strains, locus YLR357W, strain rsc2, active compounds read low 1.1 | S. cerevisiae deletion strains, locus YLR370C, strain arc18, active compounds read low 0.993 | S. cerevisiae deletion strains, locus YLR371W, strain rom2, active compounds read low 1.07 | S. cerevisiae deletion strains, locus YLR384C, strain iki3, active compounds read low 1.03 | S. cerevisiae deletion strains, locus YML016C, strain PPZ1, active compounds read low 0.979 | S. cerevisiae deletion strains, locus YML120C, strain ndi1, active compounds read low 0.92 | S. cerevisiae deletion strains, locus YML124C, strain tub3, active compounds read low 1 | S. cerevisiae deletion strains, locus YMR078C, strain ctf18, active compounds read low 1.02 | S. cerevisiae deletion strains, locus YMR125W, strain sto1, active compounds read low 0.971 | S. cerevisiae deletion strains, locus YMR129W, active compounds read low 0.975 | S. cerevisiae deletion strains, locus YMR223W, strain ubp8, active compounds read low 0.946 | S. cerevisiae deletion strains, locus YMR231W, strain pep5, active compounds read low 0.989 | S. cerevisiae deletion strains, locus YMR263W, strain SAP30, active compounds read low 0.976 | S. cerevisiae deletion strains, locus YMR307W, strain GAS1, active compounds read low 1.11 | S. cerevisiae deletion strains, locus YNL067W, strain RPL9B, active compounds read low 0.917 | S. cerevisiae deletion strains, locus YNL153C, strain GIM3, active compounds read low 0.887 | S. cerevisiae deletion strains, locus YNL233W, strain BNI4, active compounds read low 0.889 | S. cerevisiae deletion strains, locus YNL250W, strain rad50, active compounds read low 0.947 | S. cerevisiae deletion strains, locus YNL271C, strain bni1, active compounds read low 0.993 | S. cerevisiae deletion strains, locus YNL298W, strain CLA4, active compounds read low 0.929 | S. cerevisiae deletion strains, locus YNL322C, strain KRE1 (second series), active compounds read low 1.01 | S. cerevisiae deletion strains, locus YNR049C, strain mso1, active compounds read low 1.01 | S. cerevisiae deletion strains, locus YOL006C, strain TOP1, active compounds read low 0.572 | S. cerevisiae deletion strains, locus YOL012C, strain htz1 1.48 | S. cerevisiae deletion strains, locus YOR061W, strain CKA2, active compounds read low 0.907 | S. cerevisiae deletion strains, locus YOR069W, strain VPS5, active compounds read low 0.962 | S. cerevisiae deletion strains, locus YOR080W, strain dia2, active compounds read low 0.974 | S. cerevisiae deletion strains, locus YOR106W, strain vam3, active compounds read low 0.89 | S. cerevisiae deletion strains, locus YOR136W, strain idh2, active compounds read low 1.01 | S. cerevisiae deletion strains, locus YOR144C, strain elg1, active compounds read low 0.987 | S. cerevisiae deletion strains, locus YOR265W, strain rbl2, active compounds read low 0.969 | S. cerevisiae deletion strains, locus YOR316C, strain cot1, active compounds read low 1.04 | S. cerevisiae deletion strains, locus YPL240C, strain hsp82, active compounds read low 1.01 | S. cerevisiae deletion strains, locus YPL241C, strain CIN2, active compounds read low 1.02 | S. cerevisiae deletion strains, locus YPR119W, strain clb2, active compounds read low 1.05 | S. cerevisiae deletion strains, locus YPR141C, strain kar3, active compounds read low 1.06 | S. cerevisiae deletion strains, locus YPR167C, strain met16, active compounds read low 0.928
